Reference: PubChem BioAssay (NCATS)
Where “and” joins values, the source holds several entries; their conditions need not be identical. Equal values may be shown once. Records with an inconclusive call do not appear. Calls of active or inactive are those of the source. The call rests on the fitted dose curve. Residues, ends and D or L forms follow the SMILES beside them.

target: Bile acid receptor (Homo sapiens) (UniProt Q96RI1); assay: qHTS assay for small molecule agonists of farnesoid X receptor signaling (AID 588527); details: HEK293T FXR-UAS-bla, beta-lactamase ratio, 16 h; active compounds read high;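 further: series mostly up to about 77 µM; 0% = vehicle basal and 100% = reference agonist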
Sequence (Q96RI1 whole entry, looked up): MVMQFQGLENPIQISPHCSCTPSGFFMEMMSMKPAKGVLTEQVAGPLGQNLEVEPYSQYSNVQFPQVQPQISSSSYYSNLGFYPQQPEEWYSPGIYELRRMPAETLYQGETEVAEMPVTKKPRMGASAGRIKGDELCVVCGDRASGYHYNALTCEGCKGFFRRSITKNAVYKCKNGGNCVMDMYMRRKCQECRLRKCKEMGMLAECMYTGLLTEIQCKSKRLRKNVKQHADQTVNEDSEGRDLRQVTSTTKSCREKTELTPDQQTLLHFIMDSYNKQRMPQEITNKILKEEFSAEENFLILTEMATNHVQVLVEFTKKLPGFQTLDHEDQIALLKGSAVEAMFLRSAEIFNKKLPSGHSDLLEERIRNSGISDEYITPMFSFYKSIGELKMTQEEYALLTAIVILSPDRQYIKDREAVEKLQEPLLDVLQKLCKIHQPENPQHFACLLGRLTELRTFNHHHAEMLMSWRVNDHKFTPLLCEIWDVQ
How it was run: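 Agonist-mode beta-lactamase reporter in GeneBLAzer FXR-UAS-bla HEK293T cells, titration up to 92 uM, 16 h exposure at 37 C, CCF4 fluorescence. Response scaled to DMSO (0%) and 100 uM chenodeoxycholic acid (100%), then Hill-fitted for EC50 and efficacy.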

Structure (SMILES)	activation
O=C(O)c1cc(-c2ccccc2)nc2ccccc12	-1.96% (inactive)
c1ccc2sc(SSc3nc4ccccc4s3)nc2c1	4.39% (inactive)
COc1cc(C=O)ccc1O	-1.98% (inactive) and -0.968% (inactive)
O=C(O)CCCCC(=O)O	-1.88% (inactive)
Nc1ccc(C(=O)O)cc1	2.28% (inactive)
Oc1ccccc1	0.295% (inactive) and -0.629% (inactive) and -5.57% (inactive)
CCCCOC(=O)c1ccc(O)cc1	2.27% (inactive)
Cc1ncc(CO)c(CO)c1O	-0.349% (inactive)
CC(O)CN(CCN(CC(C)O)CC(C)O)CC(C)O (centres undefined)	0.352% (inactive)
O=C(O)Cc1cccc2ccccc12	-0.869% (inactive) and 1.54% (inactive)
COc1ccc(C(=O)c2ccccc2)c(O)c1	-3.45% (inactive) and -6.15% (inactive)
CC(C)=CCC/C(C)=C/CO	0.54% (inactive)
Nc1nc(Cl)nc2c1ncn2[C@H]1C[C@H](O)[C@@H](CO)O1	-0.12% (inactive)
CC(=O)Nc1ccccc1	3.71% (inactive)
CC(C)(C)CC(C)(C)c1ccc(OCCOCC[N+](C)(C)Cc2ccccc2)cc1	-1.62% (inactive)
COC(=O)[C@H](Cc1ccccc1)NC(=O)[C@@H](N)CC(=O)O (H-Asp-Phe-OMe)	-0.395% (inactive) and 1.51% (inactive)
COc1c2occc2cc2ccc(=O)oc12	0.341% (inactive) and 4.08% (inactive)

Structure (SMILES)	activation
CCOC(=O)c1ccc(O)cc1	0.927% (inactive)
S=P(N1CC1)(N1CC1)N1CC1	4.46% (inactive)
CCCc1c(OCCCCc2nn[nH]n2)ccc(C(C)=O)c1O	7.75% (inactive)
CC(=O)O[C@H]1C(=O)[C@@]2(C)[C@H]([C@H](OC(=O)c3ccccc3)[C@]3(O)C[C@H](OC(=O)[C@H](O)[C@@H](NC(=O)c4ccccc4)c4ccccc4)C(C)=C1C3(C)C)[C@]1(OC(C)=O)CO[C@@H]1C[C@@H]2O	3.09% (inactive)
Cc1cc(=O)[nH]c(=S)[nH]1	0.173% (inactive)
Cc1cc(NS(=O)(=O)c2ccc(N)cc2)no1	-1.53% (inactive)
CC(O)C(=O)O (centres undefined)	-0.922% (inactive)
CC(=O)O[C@]1(C(C)=O)CC[C@H]2[C@@H]3C[C@H](C)C4=CC(=O)CC[C@]4(C)[C@H]3CC[C@@]21C	0.881% (inactive)
NC(=O)c1ccccc1O	-3.79% (inactive)
CN(C)c1ccc2nc3ccc(=[N+](C)C)cc-3sc2c1	-2.46% (inactive)
NCCNCCNCCN	-3.81% (inactive)
O=C(O)c1ccc(S(=O)(=O)N(Cl)Cl)cc1	0.222% (inactive)
Cc1cc(C)nc(NS(=O)(=O)c2ccc(N)cc2)n1	1.04% (inactive) and -0.0754% (inactive)
CC12CCC(CC1)C(C)(C)O2	-0.483% (inactive)
Nc1ccc(S(=O)(=O)c2ccc(N)cc2)cc1	5.45% (inactive) and -0.614% (inactive)
Oc1cccc(O)c1	-2.84% (inactive)
Cc1c(C)c2c(c(C)c1O)CCC(C)(COc1ccc(CC3SC(=O)NC3=O)cc1)O2 (centres undefined)	9.23% (inactive)
